Usually inhibition stands for the percentage by which the read-out fell short of the control.

Drawing on PubChem BioAssay AID588727 (Southern Research Specialized Biocontainment Screening …, 2011), this text covers inhibition for 52 compounds.

This test in a line: inhibitors of VEEV TC-83 cytopathic effect, confirmation, Vero cells (AID 588727). Conditions: VEEV TC-83 cytopathic effect inhibition, at 20 µM. Background: Cytopathic effects are the visible damage that an infection or toxin causes in cultured cells.
[1] abbreviates: stronger effect = higher value unless noted.
[2] abbreviates: measured here: 10K pilot screen inhibition, stronger effect = higher value.

The whole screen tested about 350,000 compounds, of which about 450 (0.13%) were called active. No rule for the calls is given here. Only a sample is shown. Potency and affinity values are given separately.

For the compound `Cc1ccccc1NC(=O)NCCCN1CCN(C)CC1`, the inhibition under setting [1] is 0.45% (inactive).
Still for that read-out and setting: the value for `Cc1ccccc1NC(=O)NCCN1CC1` was “inactive”.
Still for that read-out and setting: the value for `CC(NC(=O)c1cccc(S(=O)(=O)N(C)c2ccccc2)c1)c1cccnc1` (centres undefined) was 1.03% (inactive); that for `C[N+]1(CCCCSc2ccc(O)cc2)CCCCC1` was “inactive”.
For the compound `Cc1ccc(NC(=O)CSc2ccc(-c3ccccn3)nn2)cc1`, the inhibition under setting [1] was 0.64% (inactive).
As to `CC(C)NC(=O)CSc1nc2ccccc2n1-c1ccccc1`, under setting [1], the inhibition was 3.21% (inactive).
For the compound `Cn1nnnc1SCC(=O)Nc1ncc(Cl)cc1Cl`, the inhibition under setting [1] is 2.56% (inactive).
Still for that read-out and setting: the value for `Cc1ccc(-n2c(SCC(=O)Nc3cccc(S(N)(=O)=O)c3)nc3ccccc32)cc1` was 2.21% (inactive); that for `CC(C)(C)NC(=O)CSc1nc2ccccc2n1-c1ccccc1` was 7.16% (inactive).
For the compound `O=C(CSc1nnc2ccccn12)Nc1ncc(Cl)cc1Cl`, the inhibition under setting [1] is 3.72% (inactive).
Same read-out and setting: the value for `Cc1nnc(SCC(=O)Nc2ncc(Cl)cc2Cl)n1Cc1ccccc1` was 1.6% (inactive); that for `CC(C)c1ccc(-c2cc(C(=O)N3N=C(C(F)F)CC3(O)C(F)F)c3ccccc3n2)cc1` (centres undefined) was “inactive”; that for `O=C1CCC(C(=O)N2CCCCO2)CN1CCc1ccccc1` (centres undefined) was 2.16% (inactive).
The same measure, in the same setting: the value for `COc1ccc(C2CN=NC2C(=O)c2ccccc2)cc1` (centres undefined) was 0.98% (inactive); that for `Cc1ccc(/C=N/n2c(-c3cccnc3)n[nH]c2=S)o1` was 0.4% (inactive); that for `CC(=O)Nc1ccc(S(=O)(=O)NC2=NCN(c3cccc([N+](=O)[O-])c3)CN2)cc1` was 0.07% (inactive).
With `Cc1nn(-c2ccccc2)c2c1C1(C(=O)Nc3ccccc31)N1C(=N2)Sc2ccccc21` (centres undefined), the inhibition under setting [1] was 1.86% (inactive).
Same read-out and setting: the value for `CCCCCc1ccc(-c2nnc(N)s2)cc1` was 2.86% (inactive); that for `CC1=Nc2cc(C(=O)O)ccc2Sc2c(C)ccc(C)c21` was 0.43% (inactive).
Turning to `CC1=Nc2cc(C(=O)N3CCCC3)ccc2Sc2ccc(C)cc21`, the inhibition under setting [1] is 1.14% (inactive).
As to `CCOc1ccc(CCNC(=O)CCS(=O)(=O)c2ccc(OC)cc2)cc1OCC`, the inhibition under setting [1] is 0.09% (inactive).
For the compound `O=C(Cn1ncc2c([nH]c3ccccc32)c1=O)NCCc1ccc(Cl)cc1`, the inhibition under setting [1] is 1.06% (inactive).
Take `CCN(CC)c1ccc(-n2cc3c(=O)n(C)c(=O)n(C)c3c2)cc1`: under setting [1], the inhibition was 5.43% (inactive).
For `Cc1ccc(C)c(NC(=O)c2ccc3ccccc3n2)c1`, the inhibition under setting [1] was 4.34% (inactive).
On the same count and under the same terms, the value for `CC(=O)OCC(=O)C1(O)CCC2C3CC(C)C4=CC(=O)CCC4(C)C3C(O)CC21C` (centres undefined) was 2.53% (inactive); that for `C[C@@H]1O[C@@H](O[C@@H]2C=C3CCC4C(CC[C@]5(C)[C@@H](c6ccc(=O)oc6)CC[C@]45O)[C@@]3(C)CC2)[C@H](O)[C@H](O)[C@H]1O` (some centres undefined) was 23.8% (inactive).
Same read-out and setting: the value for `CNC(=O)Nc1ccc(C(=O)N/N=C\C23CC[C@@H](O)CC2(O)CC[C@@H]2[C@@H]3CCC3(C)C(C4=CC(=O)OC4)CCC23O)cc1` (some centres undefined) was 3.29% (inactive); that for `CCCOC1(NC(=O)c2ccccc2)C(C)=CC(=O)C=C1C` was “inactive”; that for `CC1CC(C)CN(S(=O)(=O)c2ccc(C(=O)N3CCN(c4ccccc4)CC3)cc2)C1` (centres undefined) was 1.42% (inactive).
Consider `CCOc1ccc(NS(=O)(=O)c2ccc(C(=O)N(C)CC(=O)Nc3ccc(OC)cc3)cc2)cc1`, for which the inhibition under setting [1] was 4.36% (inactive).
Regarding `Cc1ccc(-n2c(SCC(=O)O)nc3sc4c(c3c2=O)CC(C)(C)SC4)cc1`, the inhibition under setting [1] is 0.39% (inactive).
As for `CCN1C(=O)/C(=C/c2cn(-c3ccccc3)nc2-c2cccnc2)SC1=S`, under setting [1], the inhibition is 0.65% (inactive).
For `O=C(CCCc1cccs1)Nc1nc2c(s1)CCCC2`, the inhibition under setting [1] is 5.78% (inactive).
As for `COc1ccc(OCC(=O)Nc2nc3c(s2)CCCC3)cc1`, the inhibition under setting [1] was 5.92% (inactive).
With `O=C(COc1ccccc1)Nc1nc2c(s1)CCCC2`, the inhibition under setting [1] is 3.03% (inactive).
Regarding `CC1CCc2nc(NC(=O)Cc3cccs3)sc2C1` (centres undefined), the inhibition under setting [1] was 4.77% (inactive).
Turning to `CCOC1CCCC(n2cnc3c(=S)nc[nH]c32)O1` (centres undefined), the inhibition under setting [1] is 2.72% (inactive).
Still for that read-out and setting: the value for `CCCC(=O)Nc1ccc(NC(=O)c2cccc(OC)c2)cn1` was 0.41% (inactive); that for `COc1ccccc1CCC(=O)OCC(=O)NC1CC1` was 2.29% (inactive).
Still for that read-out and setting: the value for `CC1=NOC2(C1)N(C)c1ccccc1C2(C)C` (centres undefined) was 0.08% (inactive); that for `CCN(CC)S(=O)(=O)c1ccc(C2=NOC3(C2)N(C)c2ccccc2C3(C)C)cc1` (centres undefined) was 8.77% (inactive).
Consider `CCn1c(SCC(=O)OC)nnc1-c1ccncc1`, for which the inhibition under setting [1] is 0.14% (inactive).
On the same count and under the same terms, the value for `COc1cccc(CC(=O)OCC(=O)NC(C)c2ccc(F)cc2)c1` (centres undefined) was 4.67% (inactive); that for `Cc1cc(-c2nnc(SCCC(=O)Nc3ccccc3)o2)no1` was 0.79% (inactive).
Turning to `O=C(CSc1nnnn1C1CC1)Nc1ccc(S(=O)(=O)N2CCOCC2)cc1`, under setting [1], the inhibition was 1.19% (inactive).
Still for that read-out and setting: the value for `CN(C)c1ccc(/C=C/c2c([N+](=O)[O-])c(=O)n(C)c(=O)n2C)cc1` was 0.74% (inactive); that for `COc1ccc(/C=C/c2c([N+](=O)[O-])c(=O)n(C)c(=O)n2C)cc1` was 0.41% (inactive).
On the same count and under the same terms, the value for `Cc1ccc(S(=O)(=O)Nc2cccc(C(=O)N3CCOCC3)c2)cc1` was “inactive”.
For `Cc1cc(C)cc(NC(=O)CSc2nc3ccccc3nc2N2CCCCC2)c1`, the inhibition (stronger effect = higher value) was 3.44% (inactive) and the inhibition under setting [2] was determined as 1.42%.
For `Cc1cc(C)cc(NC(=O)CSc2nc3ccccc3nc2N2CCCC2)c1`, in that order: 4.9% (inactive) and 0.985%.
Turning to `CCc1ccc(C(C(=O)NC2CCCC2)N(C(=O)c2csnn2)C2CC2)cc1` (centres undefined), the inhibition under setting [1] is 0.43% (inactive).
On the same count and under the same terms, the value for `CCN(CC)S(=O)(=O)c1ccc(OC)c(NS(=O)(=O)c2ccc(F)cc2)c1` was “inactive”.
